From PubChem BioAssay
TWEAK Fn14 block – inhibitors of TWEAK-Fn14 signaling, primary screen, luciferase reporter cells, uHTS; TWEAK-stimulated Fn14 reporter cells, luciferase luminescence, 8 h; inhibition, % at 10 µM; 360,000 tested, 2% active; in the data active = inhibition above about 50%
TROY NFkB inh – inhibitors of TROY-driven NF-kB signaling, primary screen, Q293 LMP1-TROYcd cells, NF-kB luciferase, uHTS | 360,000 tested, 0.98% active | AID 1347056, 2019 | Q293 LMP1-TROYcd NF-kB luciferase reporter, 4 h | inhibition, % at 10 µM;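 active = compounds whose plate-normalised and pattern-corrected inhibition of the luciferase reporter signal at the single screening dose is 50% or more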
EBV LMP1 NFkB – EBV LMP1-driven NF-kappaB luciferase reporter inhibitors, primary screen, cell-based, luminescence, single point; LMP1-induced NF-kappaB luciferase reporter cells; inhibition, % at 12.5 µM; 350,000 tested, 0.69% active; AID 504558, 2011; in the data active = inhibition above about 41%
LGR2 inh – inhibitors of bursicon-induced LGR2 CRE-luciferase signal, primary screen, cell-based, HEK293, CRE-luciferase reporter, bursicon stimulation. Drosophila bursicon receptor LGR2 (rickets). bursicon-stimulated, 4 h. inhibition, % at 9.99 µM. 380,000 tested, 0.35% active. AID 720647, 2013;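 active = drop in luminescence signal, shown as inhibition above about 50% in the replicate tests, limit read from the data, passing the limit was not always enough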;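 also: agonist challenge used bursicon conditioned medium at about half maximal strength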
EWS-Fli block – EWS/Fli-driven NR0B1 reporter inhibitors, primary screen, A673 cells, NR0B1 luciferase, luminescence, MLPCN library | AID 651661, 2012 | inhibition, % at 12.6 µM | viability-normalised | 350,000 tested, 0.67% active;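 active = mean inhibition of at least 50% after viability correction, with every replicate also passing that limit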;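 also: firefly luciferase signal divided by Alamar Blue viability fluorescence both relative to DMSO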
A number is an active result; 0 = inactive; - = no result given; ! = repeats disagree. In the library only some 2.5% were active in any assay of this set; here they are far more common.

SMILES	TWEAK Fn14 block	TROY NFkB inh	EBV LMP1 NFkB	LGR2 inh	EWS-Fli block
COc1ccc(-c2csc3nc(-c4cccnc4)nc(Cl)c23)cc1OC	53.1	0	0	0	0
O=Nc1ccc(O)c2ncccc12	55	0	0	0	72
CCOC(=O)c1c(-c2ccccc2)csc1NC(=O)CSc1nc(N)cc(N)n1	86	0	0	0	-
S=c1nccc(-c2ccc3c(c2)CCO3)[nH]1	0	0	0	0	0
CN(C)C(=O)[C@H]1[C@H](CO)[C@H]2Cn3c(ccc(C4=CCCC4)c3=O)[C@@H]1N2Cc1ccccn1	-	-	-	0	0
COc1ccc(-n2c(-c3ccc(Br)cc3)c[n+]3c2CCc2ccccc2-3)cc1	0	0	0	0	0
CCN1C(=O)N[C@@H](CCc2ccccc2)[C@H](C(C)=O)[C@H]1C	0	0	58	0	0
CC(=O)c1ccc(-n2c(CCC(=O)O)ccc2-c2cccs2)cc1	61	57	0	0	0
Cc1noc2ncnc(Sc3ccccc3Cl)c12	0	54	0	0	-
Cc1ccc(SSc2cc(C)ccc2N)c(N)c1	58.1	0	0	0	0
O=C(Nc1cccc(F)c1)c1ccc(-c2cccnc2)c2ccoc12	77	0	-	-	-
FC(F)(F)c1ccccc1-n1c(-c2cnccn2)n[nH]c1=S	84	65	0	-	0
O=c1cc(-c2ccccc2)nc2c(-c3ccccc3)c(C(F)(F)F)[nH]n12	0	56	-	0	0
CNC(=O)c1ccccc1NC(=O)c1c(O)c2c([nH]c1=O)CCCC2	0	0	0	-	-
Cn1nnnc1Sc1ncnc2scc(-c3ccc(Br)cc3)c12	88	60	0	100	0
COc1cc(C2C3=C(COC3=O)Oc3cc4c(cc32)OCO4)ccc1OC(C)=O (configuration not stated)	0	0	0	0	0
COC1=C(OC)C(=O)C(Sc2ccc3ccccc3c2)=CC1=O	58	0	0	0	0
Cn1nnnc1Sc1ncnc2scc(-c3ccccc3)c12	0	0	0	0	-
COCc1cn(CC[C@H]2CC[C@@H](NC(=O)Nc3ccc(F)cc3)[C@@H](CO)O2)nn1	-	-	-	0	0
CCOc1ccc(-c2cc(CCCC(=O)NCc3ccco3)no2)cc1	0	0	0	0	71
Cc1oc(-c2ccc(Cl)cc2)nc1CSCC(=O)NC1CCN(Cc2ccccc2)CC1	0	0	0	0	0
COc1nc(-c2ccccc2)cc(-c2ccc3c(c2)OCO3)c1C#N	0	0	0	0	59
Cc1ccccc1-c1ccc([C@H]2[C@@H](CO)N3CCCCN(C(=O)Nc4cccc(F)c4)C[C@H]23)cc1	-	-	-	-	67
CCCC(=O)Nc1ccc2c(c1)OC[C@H](C)N(CCC)C[C@H](C)[C@@H](OC)CN(C)C2=O	-	-	-	0	0
CCOC(=O)c1c(-c2ccc(C)o2)csc1NC(=O)CN1CCCCC1	54	0	0	0	0
SMILES	TWEAK Fn14 block	TROY NFkB inh	EBV LMP1 NFkB	LGR2 inh	EWS-Fli block
COc1ccc(CC(=O)N2CCCc3ccccc32)cc1	50	0	0	-	-
C[C@H]1CN([C@@H](C)CO)S(=O)(=O)c2ccc(C3=CCCCC3)cc2O[C@H]1CN(C)C(=O)c1ccncc1	-	-	-	0	0
COc1ccc(N2CCN(C(=O)c3cc(-c4ccc(F)cc4)[nH]c3C)CC2)cc1	0	0	0	0	0
O=C(CC1C[C@H](C(=O)N2CCOCC2)[C@@]2(CCC3CCCC3)c3[nH]c4ccccc4c3CCN2C1=O)NCC12CC3CC(CC(C3)C1)C2 (some centres not stated)	50	0	0	0	0
O=C(CSc1ccc(Cl)cc1)Nc1cccc(-c2nc3ncccc3o2)c1	71	67	0	-	-
CC(C)(C)NC(=O)c1ccc2c(c1)CCO2	0	0	0	0	0
COc1ccccc1-c1ccc2n(c1=O)C[C@@H]1[C@@H](CO)[C@H](C(=O)N(C)C)N[C@H]21	-	-	-	0	0
O=C(Nc1ccc(N2CCCCC2)cc1)c1cncc(Br)c1	0	0	0	-	-
C=CCn1c(SCC(=O)c2[nH]c(C)c(C(=O)OC)c2C)nc2scc(-c3ccc(OC)c(OC)c3)c2c1=O	0	0	0	-	60
COc1ccc(-c2nc(CN3CCC(C(=O)N4CCOCC4)CC3)c(C)o2)cc1C	0	0	66	0	-
CN1C(=O)c2cc(NS(C)(=O)=O)ccc2OC[C@@H]2O[C@H](CC(=O)NCc3ccc(-c4ccccc4)cc3)CC[C@@H]21	-	-	-	0	0
CCc1ccccc1N(CC(=O)NC1CCCCC1)C(=O)CCCC(=O)Nc1ccccn1	79.7	0	0	0	0
NC(=O)c1ccc(NC(=O)C#Cc2ccccc2)cc1	89	0	0	0	0
COc1ccc(S(=O)(=O)N(C)C[C@@H]2OCCCC[C@@H](C)Oc3ccc(NC(=O)NC(C)C)cc3C(=O)N([C@H](C)CO)C[C@H]2C)cc1	-	-	-	0	0
CC1CCc2nc(NC(=O)C3CC3)sc2C1 (configuration not stated)	0	0	0	0	-
C=CCOC(=O)c1[nH]c2c(c1C)C(=O)CC(c1cc(OC)c(OC)c(OC)c1)C2 (configuration not stated)	64	0	0	-	-
COC(=O)N1C(=O)[C@](c2ccccc2)(C2CCCC2)N1C(=O)OC	0	0	0	0	0
CC(CN1CCCCC1)OC(=O)c1ccc2c(c1)OCO2 (configuration not stated)	0	0	43	-	-
CC(C)C#Cc1ccc2c(c1)O[C@@H](CN(C)C(=O)c1ccccn1)[C@@H](C)CN([C@@H](C)CO)S2(=O)=O	-	-	-	0	0
S=C(NCC1CCCO1)N1CCN(c2cccc(Cl)c2)CC1 (configuration not stated)	0	0	0	0	0
CN1CCN(C(=O)C[C@H]2CC[C@@H]3[C@@H](COc4ccc(NC(=O)C5CCC5)cc4C(=O)N3C)O2)CC1	-	-	-	0	0
CC(C)NC(=O)N(C)C[C@H]1Oc2ccc(NC(=O)CCN3CCOCC3)cc2C(=O)N([C@@H](C)CO)C[C@H]1C	-	-	-	0	0
O=C(/C=C/Nc1ccccc1O)c1ccco1	0	0	0	0	0
Cc1noc(C)c1S(=O)(=O)N(C)C[C@@H]1OCCCC[C@@H](C)Oc2ccc(NC(=O)NC3CCCCC3)cc2C(=O)N([C@@H](C)CO)C[C@@H]1C	-	-	-	0	0
C[C@H](CO)N1C[C@H](C)[C@@H](CN(C)C(=O)Nc2ccc(F)cc2)OCCCC[C@H](C)Oc2ccc(NC(=O)CCC(F)(F)F)cc2C1=O	-	-	-	0	0
